Here are results for 22 compounds from PubChem BioAssay (NCATS).

Values joined by “and” are separate entries in the source; they are usually repeats but may differ in a detail not shown here. Equal entries are not always repeated. Values without a mark were called inactive. Records with an inconclusive call do not appear. Active and inactive are the calls of the source. Unless noted, calls follow the shape of the dose curve; as a rule, active = well fitted curve in the direction sought with a large enough effect; inconclusive = small, poorly fitted or top-dose-only effect, or another doubt; inactive = no such curve, though single readings can be large; an effect the other way counts as inactive or inconclusive.

Assay [1] deals with PA-1. Briefly: Primary qHTS to identify gynecologic anti-cancer compounds using libraries of approved drugs and bioactive compounds (AID 1345084). Also: nearly all actives have a fitted effect of over 55% in size. Also: potency is read from the fitted curve at half-maximal effect. The conditions noted are these: Gynecologic cancer cell panel viability, ATPlite luminescence, 48 h; series mostly up to 57.5 µM. An outline of the steps: (§1)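 48 h compound exposure at 37 C, 5% CO2; five-point qHTS. ATPlite luminescence readout of cell ATP.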

Assay [2] relates to SKOV3. The description is as above. As to conditions: Gynecologic cancer cell panel viability, ATPlite luminescence, 48 h; series mostly up to 57.5 µM. An outline of the steps:
as §1

In assay [3] the test system is Tov-21-G. The assay is described as above. As to conditions: Gynecologic cancer cell panel viability, ATPlite luminescence, 48 h; series mostly up to 57.5 µM. Put shortly: as §1
Assay [4] has as its system Tov112D. The description is as above. The conditions noted are these: Gynecologic cancer cell panel viability, ATPlite luminescence, 48 h; series mostly up to 57.5 µM. An outline of the steps: as §1
Assay [5] can be described thus: Drug repurposing screens with cells derived from glioblastoma tumor samples (AID 1345199). Also: nearly all actives have a fitted effect of over 40% in size. Also: potency is read from the fitted curve at half-maximal effect. As to activity, negative = cell killing: % is scaled to controls: 0 for no effect and ±100 for the full control effect. The conditions noted are these: GBM patient neurospheres viability, ATP luminescence, 48 h. An outline of the steps: (§2)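 Primary testing used CD133+ neurospheres from four GBM patients, seven concentrations, 48 h exposure and ATP-based viability; confirmation added three slower-growing patient lines.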

The test system of assay [6] is astro. Described as above. As to conditions: viability, ATP luminescence, 48 h; series mostly up to 45.9 µM. Put shortly: as §2
Assay [7] has as its system OV90. Description: Primary qHTS to identify gynecologic anti-cancer compounds using libraries of approved drugs and bioactive compounds (AID 1345084). Also: nearly all actives have a fitted effect of over 55% in size. Also: potency is read from the fitted curve at half-maximal effect. As to conditions: Gynecologic cancer cell panel viability, ATPlite luminescence, 48 h; series mostly up to 57.5 µM. An outline of the steps:
as §1

The target in assay [8] is Nuclear receptor subfamily 1 group I member 2 (Rattus norvegicus) (UniProt Q9R1A7). Description: qHTS assay for small molecule activators of the rat pregnane X receptor (rPXR) signaling pathway (AID 651751; call rule not given here; also: 0% is about no effect). The conditions noted are these: rPXR reporter cells, luciferase (One-Glo), 24 h.
Setting [9] is: at 45.9 µM (top of the series), tumour line B.
Where [10] appears, read: at 46.1 µM (top of the series), tumour line C.
[11] abbreviates: at 45.9 µM (top of the series), tumour line D.
Where [12] appears, read: at 46 µM (top of the series), tumour line A.

Nuclear receptor subfamily 1 group I member 2 (Rattus norvegicus), sequence (Q9R1A7 whole entry, looked up): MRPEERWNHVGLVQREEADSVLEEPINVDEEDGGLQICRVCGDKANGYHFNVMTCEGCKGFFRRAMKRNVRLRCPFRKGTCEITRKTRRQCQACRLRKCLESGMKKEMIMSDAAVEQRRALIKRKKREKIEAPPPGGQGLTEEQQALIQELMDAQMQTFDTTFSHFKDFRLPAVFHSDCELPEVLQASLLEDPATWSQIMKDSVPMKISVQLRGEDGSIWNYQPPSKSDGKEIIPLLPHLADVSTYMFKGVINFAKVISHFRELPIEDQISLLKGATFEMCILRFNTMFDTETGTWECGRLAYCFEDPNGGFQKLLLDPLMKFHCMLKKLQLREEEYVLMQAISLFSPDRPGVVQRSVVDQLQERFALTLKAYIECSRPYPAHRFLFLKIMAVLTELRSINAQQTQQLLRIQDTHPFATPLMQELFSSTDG

Regarding `CN(C)CC[C@@H](c1ccc(Br)cc1)c1ccccn1`, the Potency result in assay [1], in assay [2], in assay [3], in assay [4] and in assay [6] was “inactive” in each case. Moreover, the activity, negative = cell killing in assay [5] (setting [9]) is -11%; in assay [5] (setting [10]) it was 2.86%. Also, the Potency in assay [5] (tumour line A) is 11.2 µM (active).
For `NC(N)=N/N=C/c1c(Cl)cccc1Cl`, the Potency entry in assay [1], in assay [3], in assay [4] and in assay [6] was “inactive” each time. For the same compound, in assay [5] (setting [10]), the activity, negative = cell killing was 0.325%. In addition, the Potency in assay [5] (tumour line A) is 15.8 µM (active).
In the case of `OCCN1CCN(CC/C=C2/c3ccccc3Sc3ccc(C(F)(F)F)cc32)CC1`, the Potency is 10 µM (active) in assay [7] and 2 µM (active) in assay [5] (tumour line A). The Potency entry in assay [3] and in assay [4] was “inactive” throughout. In addition, the activity, negative = cell killing in assay [5] (setting [10]) is -15%.
`O=C(O)CP(=O)(O)O`: the Potency result in assay [7], in assay [2], in assay [3], in assay [4] and in assay [6] was “inactive” throughout. Moreover, the activity, negative = cell killing in assay [5] (setting [9]) is -17.9%; in assay [5] (setting [11]) it was 13.7%; in assay [5] (setting [12]) it was -25.2%; in assay [5] (setting [10]), -15.6%.
With `CCCCCCCC/C=C\CCCCCCCC(=O)NCc1ccc(O)c(OC)c1`, the Potency entry in assay [7], in assay [2], in assay [4] and in assay [6] was “inactive” throughout.
With `CN/C(=C\[N+](=O)[O-])NCCSCc1ccc(CN(C)C)o1`, the Potency in assay [7] is 14.1 µM (active). Moreover, the Potency result in assay [1], in assay [4] and in assay [6] was “inactive” in each case. For the same compound, in assay [5] (setting [10]), the activity, negative = cell killing was -1.34%.
`CC(C)(C)NCC(O)c1cc(O)cc(O)c1` (configuration not stated): the Potency entry in assay [1], in assay [2], in assay [3], in assay [4] and in assay [6] was “inactive” throughout. Moreover, the activity, negative = cell killing in assay [5] (setting [9]) is 0.586%; in assay [5] (setting [11]), -16.8%; in assay [5] (setting [12]) it was -15.6%; in assay [5] (setting [10]) it was -15.7%.
For `COc1ccc(CCN(C)CCCC(C#N)(c2cc(OC)c(OC)c(OC)c2)C(C)C)cc1OC` (configuration not stated), the Potency result in assay [7], in assay [2], in assay [3], in assay [4] and in assay [6] was “inactive” each time. For the same compound, the activity, negative = cell killing was -13.5% in assay [5] (setting [9]) and -13.9% in assay [5] (setting [10]). The Potency in assay [5] (tumour line A) was 14.1 µM (active).
Turning to `c1cc(CN2CCCCC2)cc(OCCCNc2nc3ccccc3s2)c1`, the Potency entry in assay [1], in assay [3] and in assay [4] was “inactive” throughout.
Take `C[C@H](CS)C(=O)N1CCC[C@H]1C(=O)O`: the Potency result in assay [1], in assay [3], in assay [4] and in assay [6] was “inactive” each time. For the same compound, the activity, negative = cell killing in assay [5] (setting [9]) is 1.21%; in assay [5] (setting [11]), -0.196%; in assay [5] (setting [12]) it was -14.4%; in assay [5] (setting [10]), -15.5%.
As to `COc1cc(C(=O)OCCCN2CCCN(CCCOC(=O)c3cc(OC)c(OC)c(OC)c3)CC2)cc(OC)c1OC`, the Potency result in assay [1], in assay [2] and in assay [4] was “inactive” each time. Moreover, the activity, negative = cell killing in assay [5] (setting [10]) was -7.95%. Further, the Potency was 3.98 µM (active) in assay [5] (tumour line A) and 22.4 µM (active) in assay [5] (tumour line D).
As for `COC(=O)C1=C(C)NC(C)=C(C(=O)OCCN(C)Cc2ccccc2)C1c1cccc([N+](=O)[O-])c1` (configuration not stated), the Potency entry in assay [3] is “inactive”. Further, the activity, negative = cell killing in assay [5] (setting [10]) was 14.5%. In addition, the Potency in assay [5] (tumour line A) was 8.91 µM (active); in assay [5] (tumour line D) it was 14.1 µM (active).
In the case of `Nc1nc(N)c2nc(-c3ccccc3)c(N)nc2n1`, the Potency entry in assay [2] was “inactive”. Also, the Potency is 20 µM (active) in assay [3], 12.6 µM (active) in assay [5] (tumour line A) and 28.2 µM (active) in assay [5] (tumour line B). In assay [5] (setting [10]), the activity, negative = cell killing is 0.453%. Besides, the max response in assay [8] is 0.808% and 7.32%.
Consider `COCCCC/C(=N\OCCN)c1ccc(C(F)(F)F)cc1`, for which the Potency result in assay [1], in assay [3] and in assay [4] was “inactive” each time.
Take `CC(C)(C)c1ccc(C(=O)CCCN2CCC(OC(c3ccccc3)c3ccccc3)CC2)cc1`: the Potency result in assay [3] and in assay [4] was “inactive” throughout. In addition, the activity, negative = cell killing in assay [5] (setting [10]) was -18.9%. Moreover, the Potency is 2.51 µM (active) in assay [5] (tumour line A), 25.1 µM (active) in assay [5] (tumour line B), 5.01 µM (active) in assay [5] (tumour line D) and 12.6 µM (active) in assay [6].
`CC(C)COCC(CN(Cc1ccccc1)c1ccccc1)N1CCCC1` (configuration not stated): the Potency in assay [7] was 25.1 µM (active); in assay [5] (tumour line A) it was 11.2 µM (active); in assay [5] (tumour line D), 11.2 µM (active). Moreover, in assay [3], the Potency result is “inactive”. In assay [5] (setting [10]), the activity, negative = cell killing is -7.32%.
Take `CCC(=O)c1ccc2c(c1)N(CCCN(C)C)c1ccccc1S2`: the Potency result in assay [1], in assay [3] and in assay [4] was “inactive” in each case.
Take `CN1CCN(C2=Nc3ccccc3Oc3ccc(Cl)cc32)CC1`: the Potency result in assay [1], in assay [2], in assay [3] and in assay [4] was “inactive” in each case. Further, the activity, negative = cell killing is -15.4% in assay [5] (at 20 µM (top of the series), tumour line C); -17.3% in assay [5] (at 21.2 µM (top of the series), tumour line B); -18.3% in assay [5] (at 21.2 µM (top of the series), tumour line D). In addition, the Potency in assay [5] (tumour line A) is 12.6 µM (active).
For `O=C1NCN(c2ccccc2)C12CCN(CCCC(c1ccc(F)cc1)c1ccc(F)cc1)CC2`, the figures for the Potency in assay [7] and in assay [6] were 20 µM (active) and 12.6 µM (active), respectively. Further, the Potency entry in assay [3] was “inactive”.
On to `CCNC(=O)N1CCN(CCCC(c2ccc(F)cc2)c2ccc(F)cc2)CC1`, for which the Potency entry in assay [1], in assay [3], in assay [4] and in assay [6] was “inactive” in each case.
In the case of `CC1=NS(=O)(=O)c2cc(Cl)ccc2N1`, the Potency entry in assay [1], in assay [3] and in assay [4] was “inactive” throughout. In addition, the activity, negative = cell killing in assay [5] (setting [9]) is -1.9%; in assay [5] (setting [11]), 2.33%; in assay [5] (setting [12]) it was -21.7%; in assay [5] (setting [10]), 8.3%.
As for `NC1=NCC2c3ccccc3Cc3ccccc3N12` (configuration not stated), the Potency entry in assay [1], in assay [2], in assay [3] and in assay [6] was “inactive” in each case. Besides, the activity, negative = cell killing in assay [5] (setting [9]) is -23.2%. The Potency in assay [5] (tumour line A) was 12.6 µM (active).
